In PubChem BioAssay AID1159580 (chemical genetic matrix, 2015):
Where “and” joins values, the source holds several entries; their conditions need not be identical. Equal entries are not always repeated. In all, about 5,500 compounds went through this assay and about 2,000 (36%) were called active. Roughly 18% stayed inconclusive and do not appear here. Rule as the data show it: active = normalized growth mostly below about 0.91 (no sharp cut-off); inconclusive = no clear call, values can overlap the other calls; inactive = mostly above about 0.92. Some of the results follow.

Test: chemical genetic growth profiling, strain panel (AID 1159580);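 also: tested at 20 µM; growth read once vehicle control cultures reached saturation at 30 °C; 1 = growth at the plate median or of vehicle wells; lower values mean less growth of the strain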
Conditions: growth OD

Measured: normalized growth

CN=C(NC#N)NCCSCc1nc[nH]c1C
inactive: S. cerevisiae deletion strains, locus YJR075W, strain HOC1, active compounds read low 1.01 | S. cerevisiae deletion strains, locus YKL009W, strain mrt4, active compounds read low 1.03 | S. cerevisiae deletion strains, locus YKL068W, active compounds read low 0.992 | S. cerevisiae deletion strains, locus YKL085W, strain MDH1 (second series), active compounds read low 0.992 | S. cerevisiae deletion strains, locus YKL085W, strain MDH1, active compounds read low 0.992 | S. cerevisiae deletion strains, locus YKL160W, strain elf1, active compounds read low 0.986 | S. cerevisiae deletion strains, locus YKL190W, strain CNB1, active compounds read low 1 | S. cerevisiae deletion strains, locus YKR001C, strain vps1, active compounds read low 0.998 | S. cerevisiae deletion strains, locus YKR026C, strain gcn3, active compounds read low 1 | S. cerevisiae deletion strains, locus YKR091W, strain srl3, active compounds read low 1 | S. cerevisiae deletion strains, locus YLL001W, strain dnm1, active compounds read low 1 | S. cerevisiae deletion strains, locus YLL026W, active compounds read low 0.997 | S. cerevisiae deletion strains, locus YLL041C, strain sdh2, active compounds read low 1 | S. cerevisiae deletion strains, locus YLR027C, strain aat2, active compounds read low 1.01 | S. cerevisiae deletion strains, locus YLR039C, strain RIC1, active compounds read low 1 | S. cerevisiae deletion strains, locus YLR058C, strain SHM2, active compounds read low 0.989 | S. cerevisiae deletion strains, locus YLR102C, strain apc9, active compounds read low 0.985 | S. cerevisiae deletion strains, locus YLR113W, strain HOG1, active compounds read low 1.03 | S. cerevisiae deletion strains, locus YLR221C, strain rsa3, active compounds read low 0.986 | S. cerevisiae deletion strains, locus YLR258W, strain gsy2, active compounds read low 1.02 | S. cerevisiae deletion strains, locus YLR262C, strain YPT6 (second series), active compounds read low 1.01 | S. cerevisiae deletion strains, locus YLR262C, strain YPT6, active compounds read low 1.01 | S. cerevisiae deletion strains, locus YLR268W, strain sec22, active compounds read low 0.955 | S. cerevisiae deletion strains, locus YLR320W, strain mms22, active compounds read low 0.982 | S. cerevisiae deletion strains, locus YLR330W, strain CHS5, active compounds read low 0.991 | S. cerevisiae deletion strains, locus YLR342W, strain FKS1 (second series), active compounds read low 1.01 | S. cerevisiae deletion strains, locus YLR342W, strain FKS1, active compounds read low 1 | S. cerevisiae deletion strains, locus YLR357W, strain rsc2, active compounds read low 0.979 | S. cerevisiae deletion strains, locus YLR370C, strain arc18, active compounds read low 1.01 | S. cerevisiae deletion strains, locus YLR371W, strain rom2, active compounds read low 0.993 | S. cerevisiae deletion strains, locus YLR384C, strain iki3, active compounds read low 0.998 | S. cerevisiae deletion strains, locus YLR418C, strain cdc73, active compounds read low 1.03 | S. cerevisiae deletion strains, locus YML016C, strain PPZ1, active compounds read low 0.997 | S. cerevisiae deletion strains, locus YML032C, strain rad52, active compounds read low 0.986 | S. cerevisiae deletion strains, locus YML120C, strain ndi1, active compounds read low 0.993 | S. cerevisiae deletion strains, locus YML124C, strain tub3, active compounds read low 0.98 | S. cerevisiae deletion strains, locus YMR058W, strain fet3, active compounds read low 1 | S. cerevisiae deletion strains, locus YMR078C, strain ctf18, active compounds read low 0.986 | S. cerevisiae deletion strains, locus YMR125W, strain sto1, active compounds read low 0.996 | S. cerevisiae deletion strains, locus YMR129W, active compounds read low 1 | S. cerevisiae deletion strains, locus YMR205C, strain PFK2, active compounds read low 0.994 | S. cerevisiae deletion strains, locus YMR223W, strain ubp8, active compounds read low 1.02 | S. cerevisiae deletion strains, locus YMR231W, strain pep5, active compounds read low 0.999 | S. cerevisiae deletion strains, locus YMR263W, strain SAP30, active compounds read low 0.998 | S. cerevisiae deletion strains, locus YMR307W, strain GAS1, active compounds read low 1 | S. cerevisiae deletion strains, locus YNL067W, strain RPL9B, active compounds read low 1 | S. cerevisiae deletion strains, locus YNL071W, strain lat1, active compounds read low 1.01 | S. cerevisiae deletion strains, locus YNL128W, strain TEP1, active compounds read low 0.991 | S. cerevisiae deletion strains, locus YNL153C, strain GIM3, active compounds read low 0.994 and 1.05 | S. cerevisiae deletion strains, locus YNL175C, strain NOP13, active compounds read low 1 | S. cerevisiae deletion strains, locus YNL183C, strain NPR1, active compounds read low 1 | S. cerevisiae deletion strains, locus YNL197C, strain WHI3, active compounds read low 1.02 | S. cerevisiae deletion strains, locus YNL209W, strain ssb2, active compounds read low 1 | S. cerevisiae deletion strains, locus YNL224C, strain SQS1, active compounds read low 0.993 | S. cerevisiae deletion strains, locus YNL233W, strain BNI4, active compounds read low 0.988 | S. cerevisiae deletion strains, locus YNL248C, strain rpa49, active compounds read low 0.996 | S. cerevisiae deletion strains, locus YNL250W, strain rad50, active compounds read low 0.953 | S. cerevisiae deletion strains, locus YNL271C, strain bni1, active compounds read low 0.965 | S. cerevisiae deletion strains, locus YNL298W, strain CLA4, active compounds read low 0.971 | S. cerevisiae deletion strains, locus YNL307C, strain MCK1, active compounds read low 0.996 | S. cerevisiae deletion strains, locus YNL322C, strain KRE1 (second series), active compounds read low 0.989 | S. cerevisiae deletion strains, locus YNL322C, strain KRE1, active compounds read low 1 | S. cerevisiae deletion strains, locus YNR049C, strain mso1, active compounds read low 1 | S. cerevisiae deletion strains, locus YNR052C, strain pop2, active compounds read low 1 | S. cerevisiae deletion strains, locus YOL006C, strain TOP1, active compounds read low 1.01 | S. cerevisiae deletion strains, locus YOL012C, strain htz1 0.875 | S. cerevisiae deletion strains, locus YOL147C, strain pex11, active compounds read low 0.973 | S. cerevisiae deletion strains, locus YOR001W, strain rrp6, active compounds read low 0.999 | S. cerevisiae deletion strains, locus YOR061W, strain CKA2, active compounds read low 0.99 | S. cerevisiae deletion strains, locus YOR069W, strain VPS5, active compounds read low 0.99 | S. cerevisiae deletion strains, locus YOR070C, strain gyp1, active compounds read low 0.996 | S. cerevisiae deletion strains, locus YOR080W, strain dia2, active compounds read low 1 | S. cerevisiae deletion strains, locus YOR083W, strain WHI5 (second series), active compounds read low 1.04 | S. cerevisiae deletion strains, locus YOR083W, strain WHI5, active compounds read low 0.981 | S. cerevisiae deletion strains, locus YOR106W, strain vam3, active compounds read low 0.979 | S. cerevisiae deletion strains, locus YOR136W, strain idh2, active compounds read low 0.994 | S. cerevisiae deletion strains, locus YOR144C, strain elg1, active compounds read low 0.983 | S. cerevisiae deletion strains, locus YOR184W, strain ser1, active compounds read low 0.993 | S. cerevisiae deletion strains, locus YOR231W, strain MKK1, active compounds read low 1.03 | S. cerevisiae deletion strains, locus YOR265W, strain rbl2, active compounds read low 0.999 | S. cerevisiae deletion strains, locus YOR270C, strain vph1, active compounds read low 1.02 | S. cerevisiae deletion strains, locus YOR290C, strain snf2, active compounds read low 0.972 | S. cerevisiae deletion strains, locus YOR316C, strain cot1, active compounds read low 0.991 | S. cerevisiae deletion strains, locus YPL051W, strain arl3, active compounds read low 0.991 | S. cerevisiae deletion strains, locus YPL055C, strain LGE1, active compounds read low 1.05 | S. cerevisiae deletion strains, locus YPL078C, strain atp4, active compounds read low 1.01 | S. cerevisiae deletion strains, locus YPL106C, strain sse1, active compounds read low 0.972 | S. cerevisiae deletion strains, locus YPL240C, strain hsp82, active compounds read low 1 | S. cerevisiae deletion strains, locus YPL241C, strain CIN2, active compounds read low 0.995 and 1.01 | S. cerevisiae deletion strains, locus YPL256C, strain CLN2, active compounds read low 1.06 | S. cerevisiae deletion strains, locus YPR119W, strain clb2, active compounds read low 0.978 | S. cerevisiae deletion strains, locus YPR141C, strain kar3, active compounds read low 0.97 | S. cerevisiae deletion strains, locus YPR163C, strain tif3, active compounds read low 0.984 | S. cerevisiae deletion strains, locus YPR167C, strain met16, active compounds read low 0.986 | S. cerevisiae deletion strains, strain wtn01, active compounds read low 1.01 | S. cerevisiae strains, strain wild type, active compounds read low 0.998
